Records with an inconclusive call do not appear. Entries that show only a call come without a potency. Calls of active or inactive are those of the source. The call rests on the fitted dose curve.

The test in a line: p53 small molecule agonists, cell-based qHTS assay with human liver microsomes (AID 1963577).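 Further: p53 response element beta-lactamase reporter cells with liver microsomes plus NADPH.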 The following applies: HCT-116 p53RE-bla with human liver microsomes, ratio, 16 h; series mostly up to 66 µM. The method, boiled down:
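p53RE-bla cells; 5 h settle, 37 C/5% CO2; cpd + HLM 0.5 mg/mL + NADPH 0.5 mg/mL (final); 16 h 37 C; LiveBLAzer 2 h RT dark; fluorescence readout.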
In general terms: In qHTS, concentration-response curves come from the screen itself.
For `CCCCCCCCP(=O)(O)O`, the Potency entry is “inactive”.
As for `c1ccc2c(c1)CCNC2`, the Potency entry was “inactive”.
As for `C[C@]12Cc3nonc3C[C@@H]1CC[C@@H]1[C@@H]2CC[C@@]2(C)[C@H]1CC[C@]2(C)O`, the Potency result is “inactive”.
As to `Nc1cc(Cl)ccc1Cl`, the Potency entry was “inactive”.
For `Clc1cccc(N2CCNCC2)c1` the value was “inactive”; for `N#Cc1c(Cl)cccc1Cl`, “inactive”; for `COc1ccc(CN2CCNCC2)c(OC)c1OC`, “inactive”.
As to `CC(Cc1ccccc1)N(C)Cc1ccco1` (stereo not given), the Potency entry was “inactive”.
Consider `ClCC(Cl)Cl`, for which the Potency entry is “inactive”.
`CC[C@@H](CO)NC(=O)[C@@H]1C=C2c3cccc4c3c(cn4C)C[C@H]2N(C)C1`: the Potency entry was “inactive”.
As to `CC1NCCOC1c1ccccc1` (stereo not given), the Potency result was “inactive”.
In the case of `O=C(Cc1ccccc1)OCCc1ccccc1`, the Potency entry is “inactive”.
For `O=C(Cl)c1ccc(Cl)cc1`, the Potency result is “inactive”.
For the compound `COc1ccc(C(=O)N2CCCC2=O)cc1`, the Potency entry is “inactive”.
`ClCCCN1CCN(c2cccc(Cl)c2)CC1`: the Potency result is “inactive”.
For the compound `C=CCC1([C@H](C)CCC)C(=O)NC(=O)NC1=O`, the Potency result was “inactive”.
Take `ClC(Cl)=C(Cl)Cl`: the Potency entry was “inactive”.
For `CCN(C(C)=O)c1cccc(-c2ccnc3c(C#N)cnn23)c1` the value was “inactive”; for `CCCN1CCC[C@@H]2Cc3[nH]ncc3C[C@H]21`, “inactive”.
Regarding `CC#Cc1cc(C)nc(Nc2ccccc2)n1`, the Potency result is “inactive”.
The value for `BrCCCCBr` was “inactive”.
For `O=c1[nH]oc2c1CCNC2` the value was “inactive”.
For `O=C1OC(CCN2CCCCC2)OC1(c1ccccc1)c1ccccc1` (stereo not given) the value was “inactive”; for `N[C@@H](Cc1ccc(Oc2cc(I)c(O)c(I)c2)c(I)c1)C(=O)O`, “inactive”.
In the case of `O=S1(=O)OC(c2cc(Br)c(O)c(Br)c2)(c2cc(Br)c(O)c(Br)c2)c2ccccc21`, the Potency result was “inactive”.

These data come from PubChem BioAssay (Tox21).
